Source: PubChem BioAssay (EPA / NIEHS)
Inconclusive results are not listed. Some structures have more than one record in an assay (separate samples or runs), and their calls can disagree. The source made the active and inactive calls. How the source made its calls, unless noted: active means hit-call score of the fitted dose curve at least 0.9, where 1 is the maximum; inconclusive means response in the unintended direction; inactive means score below 0.9.

Experiments:
[1] = target: Retinoic acid receptor RXR-alpha (Homo sapiens) (UniProt P19793); assay: ATG_RXRa_TRANS: Attagene TRANS-FACTORIAL HepG2 Assay for human Retinoid X Receptor alpha (RXRa) (AID 2283012)
Summary of the method: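 Measures exogenous chimeric NR-GAL4 activity in transfected HepG2 liver cells after 24 h of dosing. Induced reporter mRNA was detected by RT-PCR with capillary electrophoresis, and gain of signal was analysed against DMSO.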

[2] = target: human Retinoid X Receptor beta (RXRb), RXRB (gene 6257) (UniProt P28702); assay: ATG_RXRb_TRANS: Attagene TRANS-FACTORIAL HepG2 Assay for human Retinoid X Receptor beta (RXRb) (AID 2283013)
Summary of the method: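 Chimeric receptor-Gal4 activity was assessed in transiently transfected human HepG2 cells after 24 h exposure. Transcripts from GAL4-UAS reporters were quantified by fluorescent RT-PCR and capillary electrophoresis, with DMSO as negative control and baseline.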

[3] = target: human RAR-related Orphan Receptor gamma (RORg), RORC (gene 6097) (UniProt P51449); assay: ATG_RORg_TRANS: Attagene TRANS-FACTORIAL HepG2 Assay for human RAR-related Orphan Receptor gamma (RORg) (AID 2283011)
Summary of the method: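 Reporter transcripts from a transfected RORg-GAL4 chimera in HepG2 cells were quantified 24 h after dosing by RT-PCR, 6-FAM labelling, HpaI digestion and capillary electrophoresis; increases over DMSO baseline were fitted.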

[4] = target: human Vitamin D Receptor (VDR), VDR (gene 7421) (UniProt P11473); assay: ATG_VDR_TRANS: Attagene TRANS-FACTORIAL HepG2 Assay for human Vitamin D Receptor (VDR) (AID 2283022)
Summary of the method: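 Transactivation by an exogenous VDR-Gal4 chimera in transiently transfected HepG2 cells was measured as reporter transcript level 24 hours after chemical treatment. RT-PCR products were analysed by capillary electrophoresis and fitted in the positive direction relative to DMSO.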

[5] = target: human Thyroid Receptor alpha (THRa1), THRA (gene 7067) (UniProt P10827); assay: ATG_THRa1_TRANS: Attagene TRANS-FACTORIAL HepG2 Assay for human Thyroid Receptor alpha (THRa1) (AID 2283014)
Summary of the method: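 Transcripts from GAL4-UAS-driven reporters, measured after 24 h compound exposure by RT-PCR plus capillary electrophoresis of 6-FAM-labeled fragments, were fitted for gain of signal relative to DMSO. Cells: transiently transfected HepG2 expressing NR-Gal4 chimeras.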

[6] = read-out: E-selectin (Homo sapiens) (UniProt P16581); assay: BSK_3C_Eselectin: BioMAP Diversity Plus: 3C Assay for Eselectin Biomarker Activity (AID 2283015; active means hit-call score of the fitted dose curve at least 0.9, where 1 is the maximum; inactive means score below 0.9); details: primary human endothelial cells (HUVEC); actives raise or lower the signal
Summary of the method: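 E-selectin ELISA readout, fitted bidirectionally relative to DMSO, taken 24 h post-dosing in HUVEC cultures of the 3C system. Overt cytotoxicity tracked with sulforhodamine B staining of parallel wells.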

[7] = read-out: Interleukin-1 alpha (IL1a), IL1A (gene 3552); assay: BSK_BE3C_IL1a: BioMAP Diversity Plus: BE3C Assay for Interleukin-1 alpha (IL1a) Biomarker Activity (AID 2283016; active means hit-call score of the fitted dose curve at least 0.9, where 1 is the maximum; inactive means score below 0.9); details: primary human bronchial epithelial cells; actives raise or lower the signal
Summary of the method: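 Signal from IL-1a ELISA, taken 24 h after chemical dosing of human bronchial epithelial cells, is compared with DMSO as baseline using bidirectional curve fitting.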

[8] = read-out: Monocyte Chemoattractant Protein-1 (MCP1), CCL2 (gene 6347); assay: BSK_3C_MCP1: BioMAP Diversity Plus: 3C Assay for Monocyte Chemoattractant Protein-1 (MCP1) Biomarker Activity (AID 2283017; active means hit-call score of the fitted dose curve at least 0.9, where 1 is the maximum; inactive means score below 0.9); details: primary human endothelial cells (HUVEC); actives raise or lower the signal
Summary of the method: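 MCP-1 was measured by ELISA 24 h after dosing in primary HUVEC 3C cultures and fitted in both directions relative to DMSO; cytotoxicity was checked by SRB total-protein staining in parallel wells.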

[9] = read-out: Monocyte Chemoattractant Protein-1 (MCP1), CCL2 (gene 6347); assay: BSK_4H_MCP1: BioMAP Diversity Plus: 4H Assay for Monocyte Chemoattractant Protein-1 (MCP1) Biomarker Activity (AID 2283018; active means hit-call score of the fitted dose curve at least 0.9, where 1 is the maximum; inactive means score below 0.9); details: primary human endothelial cells (HUVEC); actives raise or lower the signal
Summary of the method: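 Endothelial cells from umbilical vein were treated with test chemical, then after 24 h MCP-1 levels were quantified by ELISA; endpoint values came from bidirectional fitting with DMSO as baseline of activity.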

[10] = read-out: Human Leukocyte Antigen - DR isotype (HLADR), HLA-DRA (gene 3122); assay: BSK_3C_HLADR: BioMAP Diversity Plus: 3C Assay for Human Leukocyte Antigen - DR isotype (HLADR) Biomarker Activity (AID 2283019; active means hit-call score of the fitted dose curve at least 0.9, where 1 is the maximum; inactive means score below 0.9); details: primary human endothelial cells (HUVEC); actives raise or lower the signal
Summary of the method: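 Bidirectional fitting against DMSO was applied to the HLA-DR ELISA signal from human umbilical vein endothelial cells, 24 h post-dose. Cytotoxicity came from parallel SRB total-protein staining; 3C proliferation was counted by SRB at 48 h.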

[11] = read-out: Interleukin-8 (IL8), CXCL8 (gene 3576); assay: BSK_3C_IL8: BioMAP Diversity Plus: 3C Assay for Interleukin-8 (IL8) Biomarker Activity (AID 2283020; active means hit-call score of the fitted dose curve at least 0.9, where 1 is the maximum; inactive means score below 0.9); details: primary human endothelial cells (HUVEC); actives raise or lower the signal
Summary of the method: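 Endothelial primary cells of human umbilical vein origin are dosed with chemical; after 24 h the IL-8 biomarker is measured by ELISA, and concentration–response is fitted in both directions versus DMSO.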

[12] = read-out: Monokine induced gamma interferon (MIG), CXCL9 (gene 4283); assay: BSK_3C_MIG: BioMAP Diversity Plus: 3C Assay for Monokine induced gamma interferon (MIG) Biomarker Activity (AID 2283021; active means hit-call score of the fitted dose curve at least 0.9, where 1 is the maximum; inactive means score below 0.9;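 on AC50: MIG protein level measured by immunoassay in the treated endothelial cultures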); details: primary human endothelial cells (HUVEC); actives raise or lower the signal
Summary of the method: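 Endothelial primary cells (human umbilical vein) are dosed with test chemical in the 3C system. MIG levels are measured by ELISA at 24 h and fitted in both directions relative to DMSO.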

[13] = BSK_3C_SRB: Viability Assessment in the BioMAP Diversity Plus: 3C Assay (AID 2283023; active means hit-call score of the fitted dose curve at least 0.9, where 1 is the maximum; inactive means score below 0.9;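 further: fitted both ways against DMSO so a hit may be signal rise or drop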); details: primary human endothelial cells (HUVEC)
Summary of the method: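 Cytotoxicity readout in parallel HUVEC 3C cultures: after 24 h compound exposure, cells fixed with 10% TCA, stained with 0.1% SRB and read at 560 nm. Gain or loss relative to DMSO fitted.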

[14] = read-out: Matrix Metallopeptidase 1 (MMP1), MMP1 (gene 4312); assay: BSK_BE3C_MMP1: BioMAP Diversity Plus: BE3C Assay for Matrix Metallopeptidase 1 (MMP1) Biomarker Activity (AID 2283024; active means hit-call score of the fitted dose curve at least 0.9, where 1 is the maximum; inactive means score below 0.9); details: primary human bronchial epithelial cells; actives raise or lower the signal
Summary of the method: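 MMP1 signal, measured by ELISA after a 24 h chemical exposure of human primary bronchial epithelial cells, is analysed with bidirectional fitting using DMSO as negative control.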

[15] = BSK_3C_Vis: BioMAP Diversity Plus: 3C Assay for Morphology Visualization (AID 2283025; active means hit-call score of the fitted dose curve at least 0.9, where 1 is the maximum; inactive means score below 0.9;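 further: fitted both ways so gain or loss versus DMSO counts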); details: primary human endothelial cells (HUVEC)
Summary of the method: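 Morphology read by light microscopy serves as a background control for the multiplexed 3C assay in human umbilical vein endothelial cells, taken 24 h after dosing, with DMSO as the negative control and bidirectional curve fitting.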

[16] = read-out: Pselectin, SELP (gene 6403); assay: BSK_4H_Pselectin: BioMAP Diversity Plus: 4H Assay for Pselectin Biomarker Activity (AID 2283026; active means hit-call score of the fitted dose curve at least 0.9, where 1 is the maximum; inactive means score below 0.9); details: primary human endothelial cells (HUVEC); actives raise or lower the signal
Summary of the method: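 Endothelial primary cells (human umbilical vein) are dosed, incubated 24 h, and assayed for surface P-selectin by ELISA; responses in either direction are fitted relative to the DMSO negative control.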

[17] = BSK_4H_SRB: Viability Assessment in the BioMAP Diversity Plus: 4H Assay (AID 2283027; active means hit-call score of the fitted dose curve at least 0.9, where 1 is the maximum; inactive means score below 0.9;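 further: cells exposed to compound for 24 h before staining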;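 on AC50: curves fitted both ways versus DMSO so AC50 may be loss or gain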); details: primary human endothelial cells (HUVEC)
Summary of the method: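 Cytotoxicity read-out in primary human endothelial cells: after 24 h compound exposure, cells were TCA-fixed (10%), stained with 0.1% SRB and absorbance taken at 560 nm. Values fitted in both directions relative to DMSO.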

[18] = read-out: Urokinase-type plasminogen activator receptor (uPAR), PLAUR (gene 5329); assay: BSK_4H_uPAR: BioMAP Diversity Plus: 4H Assay for Urokinase-type plasminogen activator receptor (uPAR) Biomarker Activity (AID 2283030; active means hit-call score of the fitted dose curve at least 0.9, where 1 is the maximum; inactive means score below 0.9); details: primary human endothelial cells (HUVEC); actives raise or lower the signal
Summary of the method: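 uPAR level read by ELISA on HUVEC cultures (BioMAP 4H) 24 h post-dosing, analyzed for gain or loss relative to DMSO. Parallel SRB staining assessed overt cytotoxicity.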

[19] = read-out: Human Leukocyte Antigen - DR isotype (HLADR), HLA-DRA (gene 3122); assay: BSK_BE3C_HLADR: BioMAP Diversity Plus: BE3C Assay for Human Leukocyte Antigen - DR isotype (HLADR) Biomarker Activity (AID 2283032; active means hit-call score of the fitted dose curve at least 0.9, where 1 is the maximum; inactive means score below 0.9); details: primary human bronchial epithelial cells; actives raise or lower the signal
Summary of the method: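 Chemicals are dosed onto BE3C bronchial epithelial cultures of human origin and left 24 h. HLA-DR is then measured by ELISA, and the endpoint is fitted in both directions using DMSO as the activity baseline.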

[20] = read-out: Vascular endothelial growth factor receptor 2 (Homo sapiens) (UniProt P35968); assay: BSK_4H_VEGFRII: BioMAP Diversity Plus: 4H Assay for Vascular endothelial growth factor receptor 2 (VEGFR2) Biomarker Activity (AID 2283031; active means hit-call score of the fitted dose curve at least 0.9, where 1 is the maximum; inactive means score below 0.9); details: primary human endothelial cells (HUVEC); actives raise or lower the signal
Summary of the method: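 Measured by ELISA after 24 h of compound treatment: VEGFR2 on primary human umbilical vein endothelial cells, fitted in both directions relative to DMSO. Parallel cultures received SRB staining (560 nm) for overt cytotoxicity.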

Measured: AC50

human Thyroid Receptor alpha (THRa1), THRA (gene 7067), sequence (P10827 whole entry, looked up, the tested form may be a part): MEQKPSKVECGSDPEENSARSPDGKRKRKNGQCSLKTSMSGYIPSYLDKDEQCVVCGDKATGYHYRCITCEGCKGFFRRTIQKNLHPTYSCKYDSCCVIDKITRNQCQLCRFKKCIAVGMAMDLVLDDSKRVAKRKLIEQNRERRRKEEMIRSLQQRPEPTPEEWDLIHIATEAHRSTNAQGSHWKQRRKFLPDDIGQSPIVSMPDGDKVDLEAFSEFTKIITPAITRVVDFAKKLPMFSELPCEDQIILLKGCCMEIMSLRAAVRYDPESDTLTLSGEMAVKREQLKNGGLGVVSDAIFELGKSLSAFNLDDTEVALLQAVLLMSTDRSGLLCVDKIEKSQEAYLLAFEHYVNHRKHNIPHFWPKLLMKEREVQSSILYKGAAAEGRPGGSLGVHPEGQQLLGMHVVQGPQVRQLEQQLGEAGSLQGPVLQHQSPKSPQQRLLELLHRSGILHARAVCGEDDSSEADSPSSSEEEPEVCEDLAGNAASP
human RAR-related Orphan Receptor gamma (RORg), RORC (gene 6097), sequence (P51449 whole entry, looked up, the tested form may be a part): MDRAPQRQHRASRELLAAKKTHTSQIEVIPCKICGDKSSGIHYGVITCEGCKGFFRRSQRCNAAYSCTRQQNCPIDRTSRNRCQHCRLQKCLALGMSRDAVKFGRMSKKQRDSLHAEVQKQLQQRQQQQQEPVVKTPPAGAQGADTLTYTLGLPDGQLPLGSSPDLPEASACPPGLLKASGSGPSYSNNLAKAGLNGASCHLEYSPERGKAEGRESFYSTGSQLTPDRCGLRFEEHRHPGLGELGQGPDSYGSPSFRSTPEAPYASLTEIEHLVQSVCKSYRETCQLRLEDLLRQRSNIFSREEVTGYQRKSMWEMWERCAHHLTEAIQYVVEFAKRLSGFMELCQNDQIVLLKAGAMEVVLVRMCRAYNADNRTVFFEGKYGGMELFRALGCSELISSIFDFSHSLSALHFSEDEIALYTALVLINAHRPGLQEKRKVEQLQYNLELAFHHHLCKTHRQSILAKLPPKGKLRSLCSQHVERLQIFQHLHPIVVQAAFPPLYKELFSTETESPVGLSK
Retinoic acid receptor RXR-alpha (Homo sapiens), sequence (P19793 whole entry, looked up, the tested form may be a part): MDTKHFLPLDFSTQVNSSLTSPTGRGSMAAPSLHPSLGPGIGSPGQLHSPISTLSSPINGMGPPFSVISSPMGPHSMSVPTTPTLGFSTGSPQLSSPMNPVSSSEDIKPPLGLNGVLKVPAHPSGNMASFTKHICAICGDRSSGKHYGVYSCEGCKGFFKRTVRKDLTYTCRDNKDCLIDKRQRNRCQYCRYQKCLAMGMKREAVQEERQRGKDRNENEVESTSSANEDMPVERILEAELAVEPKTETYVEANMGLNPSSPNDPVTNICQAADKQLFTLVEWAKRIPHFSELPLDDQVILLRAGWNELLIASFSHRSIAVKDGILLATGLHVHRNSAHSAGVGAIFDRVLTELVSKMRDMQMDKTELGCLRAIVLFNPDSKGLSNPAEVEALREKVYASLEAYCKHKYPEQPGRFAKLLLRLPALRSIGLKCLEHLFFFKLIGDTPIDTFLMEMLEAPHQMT
human Retinoid X Receptor beta (RXRb), RXRB (gene 6257), sequence (P28702 whole entry, looked up, the tested form may be a part): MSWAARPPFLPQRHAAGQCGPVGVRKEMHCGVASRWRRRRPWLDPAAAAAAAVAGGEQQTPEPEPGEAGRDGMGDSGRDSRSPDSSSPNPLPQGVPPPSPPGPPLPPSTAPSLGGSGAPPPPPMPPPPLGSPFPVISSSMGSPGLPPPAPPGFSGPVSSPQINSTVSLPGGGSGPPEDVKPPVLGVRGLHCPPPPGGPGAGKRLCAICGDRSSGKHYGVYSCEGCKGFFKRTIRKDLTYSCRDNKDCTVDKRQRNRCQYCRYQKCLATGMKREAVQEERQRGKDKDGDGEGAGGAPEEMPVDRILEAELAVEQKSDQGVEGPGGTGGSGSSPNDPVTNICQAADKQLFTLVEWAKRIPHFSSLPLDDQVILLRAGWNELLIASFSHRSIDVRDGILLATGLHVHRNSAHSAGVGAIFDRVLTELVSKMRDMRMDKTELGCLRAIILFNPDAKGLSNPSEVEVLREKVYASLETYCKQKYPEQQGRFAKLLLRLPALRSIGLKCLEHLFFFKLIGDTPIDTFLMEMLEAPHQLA
E-selectin (Homo sapiens), sequence (P16581 whole entry, looked up): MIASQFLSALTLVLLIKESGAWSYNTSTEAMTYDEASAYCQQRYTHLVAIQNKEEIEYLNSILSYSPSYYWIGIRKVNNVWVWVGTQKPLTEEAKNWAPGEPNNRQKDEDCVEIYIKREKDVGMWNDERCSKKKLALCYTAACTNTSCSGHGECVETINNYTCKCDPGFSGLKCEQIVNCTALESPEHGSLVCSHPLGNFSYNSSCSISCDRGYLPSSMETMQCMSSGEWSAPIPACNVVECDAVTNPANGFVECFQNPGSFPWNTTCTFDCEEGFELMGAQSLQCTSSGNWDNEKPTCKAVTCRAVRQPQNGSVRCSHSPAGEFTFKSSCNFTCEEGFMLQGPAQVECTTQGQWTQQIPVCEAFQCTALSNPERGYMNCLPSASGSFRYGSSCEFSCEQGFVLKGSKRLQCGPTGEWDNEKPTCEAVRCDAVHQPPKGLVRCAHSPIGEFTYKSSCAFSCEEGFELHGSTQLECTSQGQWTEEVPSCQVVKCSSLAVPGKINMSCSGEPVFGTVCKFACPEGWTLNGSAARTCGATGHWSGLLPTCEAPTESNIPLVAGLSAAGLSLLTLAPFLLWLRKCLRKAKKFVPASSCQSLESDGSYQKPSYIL
human Vitamin D Receptor (VDR), VDR (gene 7421), sequence (P11473 whole entry, looked up, the tested form may be a part): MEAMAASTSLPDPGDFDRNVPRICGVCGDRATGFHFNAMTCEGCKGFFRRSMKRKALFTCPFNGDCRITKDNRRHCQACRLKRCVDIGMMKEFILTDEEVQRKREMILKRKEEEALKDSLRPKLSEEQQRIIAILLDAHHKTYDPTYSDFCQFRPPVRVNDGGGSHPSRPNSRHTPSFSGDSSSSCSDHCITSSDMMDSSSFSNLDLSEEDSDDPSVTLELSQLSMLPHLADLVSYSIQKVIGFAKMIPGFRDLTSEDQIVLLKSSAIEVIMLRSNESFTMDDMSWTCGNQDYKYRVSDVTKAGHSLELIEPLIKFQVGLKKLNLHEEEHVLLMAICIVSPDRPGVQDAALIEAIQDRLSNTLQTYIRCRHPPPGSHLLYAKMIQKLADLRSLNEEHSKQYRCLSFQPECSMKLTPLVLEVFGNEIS

O=C1CCCCCCCCCCC(=O)OCCO1
inactive: [1] | [2]

Cc1ccc([N+](=O)[O-])cc1S(=O)(=O)O
inactive: [3] | [4]

Cc1cnc(NC(=O)C2=C(O)c3ccccc3S(=O)(=O)N2C)s1
inactive: [1] | [2]

C=C1[C@H]2CC[C@@H]3[C@H]2C(C)(C)CCC[C@]13C
inactive: [1] | [2]

CC(C)c1ccc2c(C(C)C)cc(C(C)C)c(S(=O)(=O)O)c2c1
inactive: [1]
active: [2] 18.2 µM

CC(C)CCCCCOC(=O)CCS
inactive: [1] | [2]

CC/C=C\CCOC(=O)CCCCC
inactive: [1] | [2]

Cc1cc(C)c(C(=O)O)c(C)c1
inactive: [3] | [4]

CCCCCCCCCCCCCOP(=O)(O)O
inactive: [3] | [4]

CCCCCC/C=C\CCCCCCCC(=O)O
inactive: [1]
active: [2] 77 µM

COc1cc(NC(=O)CC(C)=O)c(OC)cc1Cl
inactive: [1] | [2]

CC(=O)OCC(C)OC(C)=O (centres undefined)
inactive: [3] | [4]

COC(=O)c1cc(Cl)ccc1[N+](=O)[O-]
inactive: [1]

CCCCCCCC/C=C\CCCCCCCC(=O)O
active: [2] 68 µM
inactive: [1] | [5]

CCCCCCCCCCCCCCCC[N+](C)(C)CC
active: [2] 13 µM | [5] 12.1 µM | [6] 3.48 µM | [7] 7.31 µM | [8] 2.66 µM | [9] 0.845 µM | [10] 0.932 µM | [11] 3.73 µM | [12] 4.05 µM | [13] 0.697 µM | [14] 3.2 µM | [15] 0.533 µM | [16] 6.2 µM | [17] 1.57 µM | [19] 2.28 µM
inactive: [1] | [4] | [18]

CC1=Nc2ccc3ccccc3c2C1(C)C
inactive: [1] | [2] | [5] | [4]

CCCCCCCCc1ccc(Nc2ccc(CCCCCCCC)cc2)cc1
not listed: [3]
inactive: all other assays above

O=C(c1ccc(O)cc1)c1ccc(O)cc1O
inactive: [1] | [2] | [5] | [6] | [7] | [8] | [9] | [10] | [11] | [12] | [13] | [14] | [16] | [17] | [18] | [20] | [19]
active: [14] 12.9 µM | [18] 9.72 µM | [19] 20 µM

CCCCCCCCCCCSCC(=O)O
inactive: [1] | [5] | [4]
active: [2] 11.5 µM

CC(C)(Oc1ccc(C2CC2(Cl)Cl)cc1)C(=O)O (centres undefined)
inactive: [1] | [2] | [5]

CCCCCCCCCCC=CC#N
active: [2] 49.2 µM
inactive: [1] | [5] | [4]

C#CC1(O)CC[C@H]2[C@@H]3CCC4=CCCC[C@@H]4[C@H]3CC[C@@]21C (some centres undefined)
active: [6] 8.71 µM | [7] 35.5 µM | [8] 11 µM | [9] 9.46 µM | [10] 10.8 µM | [11] 10.2 µM | [12] 12.9 µM | [13] 6.9 µM | [14] 36.4 µM | [15] 8.8 µM | [16] 11.4 µM | [17] 8.54 µM | [18] 20 µM | [19] 33.3 µM
inactive: [1] | [2] | [5] | [4] | [20]

O=C(O)CCCCCCCCCC(=O)O
inactive: [1] | [2] | [5] | [4]

CC(=O)c1ccc2c(c1)CCCC2
inactive: [1] | [5] | [4]
active: [2] 42.9 µM

CCCCCCCCC(=O)OCC
inactive: [1] | [2] | [5]

COC(=O)c1c(C)cc(O)c(C)c1O
inactive: [1] | [2] | [5] | [4]

CC(=O)[C@@]1(O)CC[C@H]2[C@@H]3C[C@H](C)C4=CC(=O)C=C[C@]4(C)[C@@]3(F)[C@@H](O)C[C@@]21C
inactive: [1] | [2] | [5] | [4]

CC1(C)O[C@@H]2C[C@H]3[C@@H]4C[C@H](F)C5=CC(=O)C=C[C@]5(C)[C@@]4(F)[C@@H](O)C[C@]3(C)[C@]2(C(=O)CO)O1
inactive: [1] | [2] | [5] | [4]

O=C(O)CCCC[C@@H]1SC[C@@H]2NC(=O)N[C@@H]21
inactive: [1] | [2] | [5] | [4]

CCOc1ccc(N)c([N+](=O)[O-])c1
inactive: [1] | [2] | [5] | [4]

OCCN(CCO)c1ccccc1
inactive: [1] | [2] | [5] | [4]
